Bioassay records: PubChem BioAssay, The Scripps Research Institute Molecular Screening Center
Only some compounds are listed: those with a hit (about 2.3% of all), similar ones and a draw of the others.
M1 PAM parental: nonselective activator or artifact in parental CHO-K1 calcium assay | ATP EC20, Fluo-8 calcium fluorescence; 0% at ATP EC20, 100% at ATP max | 360,000 compounds, 0.02% hits | activation, % at 3 µM;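 active means activation above the run cutoff, the mean activation of all test compounds plus 3 SD, cut at about 40% in these data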;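 further: peak over basal fluorescence ratio in a 140 s read after ATP addition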
CHO-K1 Ca antag: nonselective inhibitor or artifact in parental CHO-K1 cells; inhibition, % at 3 µM; ATP-induced calcium, Fluo-8 fluorescence; 360,000 compounds, 0.6% hits;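 active means inhibition above a per-plate cutoff, the plate's mean sample inhibition plus 3 SD, cut at about 24% in these data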
CHO-K1 Ca ag: M1 agonist counterscreen hit in parental CHO-K1 cells. Fluo-8 calcium fluorescence; scaled to maximal ATP response, vehicle zero. activation, % at 3 µM. 360,000 compounds, 0.48% hits; in the data active means activation above about 15%;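 further: untransfected CHO-K1 host cells lacking M1 receptor as counterscreen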
CHRM1 PAM: human CHRM1 positive allosteric modulation; CHO-K1 hM1, Fluo-8 calcium fluorescence, ACh EC20; 0% = ACh EC20, 100% = maximal ACh; 360,000 compounds, 0.088% hits; activation, % at 3 µM; P11229; in the data active means activation above about 19%, passing the limit was not always enough
Target sequence (P11229 whole entry, looked up): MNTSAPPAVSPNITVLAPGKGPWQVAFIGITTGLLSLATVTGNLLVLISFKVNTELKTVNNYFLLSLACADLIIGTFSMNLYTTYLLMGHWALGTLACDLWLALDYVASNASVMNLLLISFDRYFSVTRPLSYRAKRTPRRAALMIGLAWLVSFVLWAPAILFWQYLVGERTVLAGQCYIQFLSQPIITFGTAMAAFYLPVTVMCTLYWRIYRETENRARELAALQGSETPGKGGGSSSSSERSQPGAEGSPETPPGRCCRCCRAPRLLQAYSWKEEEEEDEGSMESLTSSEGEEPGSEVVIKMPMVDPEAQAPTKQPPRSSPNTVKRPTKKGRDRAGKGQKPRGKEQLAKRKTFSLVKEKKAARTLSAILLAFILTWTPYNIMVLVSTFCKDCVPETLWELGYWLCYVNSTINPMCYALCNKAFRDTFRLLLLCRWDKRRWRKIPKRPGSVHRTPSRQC
CHRM1 agonist: human M1 muscarinic receptor agonism; P11229; CHO-K1 hM1, Fluo-8 calcium fluorescence, agonist mode; 0% DMSO, 100% acetylcholine EC100; activation, % at 3 µM; 360,000 compounds, 0.33% hits; AID 588814;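 active means activation above the run's mean compound activation plus 3 SD, cut at about 16% in these data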;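 further: peak over basal fluorescence ratio within a 140 s kinetic read after compound addition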
M1 antag: human CHRM1 antagonism; P11229; CHO-K1 hM1, Fluo-8 calcium fluorescence, ACh EC80 antagonist; inhibition, % at 3 µM; 360,000 compounds, 1.3% hits; AID 588852;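 active means percent inhibition above its own plate's cutoff, namely the mean of that plate's compound wells plus 3 SD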;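 further: peak over basal fluorescence ratio during 140 s after agonist addition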
Large screens that a line does not name were inactive.

O=C(N/N=C/c1ccc(Cl)cc1)c1sccc1OCc1ccc(F)cc1	none
CCN(CC)S(=O)(=O)c1ccc(/C=C/C(=O)Nc2ccc(Br)cc2F)cc1	M1 antag 31.4
COc1cccc(N(C(=O)c2csnn2)C(C(=O)NC2CCCC2)c2ccccc2)c1 (stereo unspecified)	none
CCOC(=O)C1=CCN(S(=O)(=O)c2ccc(Br)cc2)C1c1cccc(C)c1 (stereo unspecified)	none
Cc1cccc(C)c1-n1nnnc1C(c1cc2ccccc2o1)N1CCN(C/C=C/c2ccccc2)CC1 (stereo unspecified)	M1 antag 56
O=C(COc1ccc(S(=O)(=O)N2CCOCC2)cc1)Nc1ccc(Br)cc1	none
CCOc1cc(C(=O)N(C)CC(=O)Nc2cccc(F)c2)ccc1OCC(=O)N1CCOCC1	none
Cc1cc(NC(=O)CS(=O)(=O)c2cn(Cc3ccccc3Cl)c3ccccc23)no1	none
COC(=O)Cc1ccc(OC2(C)CCN(Cc3ccccc3OC(F)F)C2)cc1 (stereo unspecified)	M1 antag 55
CC1(C)Cc2c(sc(NC(=O)c3ccc(Br)o3)c2C#N)CO1	CHO-K1 Ca antag 25
CCCCCNCc1ccc(Br)cc1	none
O=C(Nc1ccccc1Cl)c1ccc2c(=O)n3c(nc2c1)CCC3	none
CCN(CC)C(=O)C1=C(C)N(Cc2ccc(F)cc2)C(=O)C(CC(=O)NCc2ccco2)C1 (stereo unspecified)	none
COc1ccc(CN2CCN(C(=O)C3CCN(C(=O)Nc4ccccc4)CC3)CC2)cc1OC	none
COc1ccc(Cl)cc1NC(=O)CN1CCC(n2nnc3ccccc32)CC1	none
C[C@H](O)[C@@H]1C(=O)N2CCc3ccc(-c4ccccc4)cc3[C@@H]2C[C@@H]1N(C)C(=O)NC1CCCCC1	M1 antag 42
O=C(c1cc(Br)c(Br)s1)N1CCN(c2ccccn2)CC1	M1 antag 39
O=C(Nc1cccc(Cl)c1)Nc1ccc(Br)cc1F	M1 antag 33
O=C1C(=O)N(C/C=C/c2ccccc2)c2ccccc21	CHRM1 agonist 24
CCOC(=O)N1CCC(N2CCN(S(=O)(=O)c3ccc(Cl)cc3)CC2)CC1	CHRM1 agonist 39
CCOc1cc(S(=O)(=O)NC2CCCCC2)ccc1F	CHO-K1 Ca ag 24
NC(CCc1ccccc1)c1csc(Nc2nccc(C(F)(F)F)n2)n1 (stereo unspecified)	none
Fc1ccc(C2N(c3ccccc3)C(=S)N3CCCN23)cc1 (stereo unspecified)	none
CN(C)C1(CNC(=O)Nc2ccccc2)CCCCC1	none
O=[N+]([O-])c1cc(-n2cnnn2)ccc1N1CCC(Cc2ccccc2)CC1	CHO-K1 Ca antag 24.7
O=C(Nc1cccc2ncccc12)c1ccco1	none
CC(C)OP(=O)(c1ccc(N(C)C)cc1)C(O)c1ccc(N(C)C)cc1 (stereo unspecified)	none
Cc1ccc(C(=O)COC(=O)CCCC(=O)Nc2cc(C(F)(F)F)ccc2Cl)cc1C	none
COc1ccc(NC2CCCN(C(=O)c3ccccc3N3CCOCC3)C2)cc1OC (stereo unspecified)	none
Cc1cc(C)n2nc(SCc3cccc(S(=O)(=O)N(C)C)c3)nc2n1	none
O=C(NNC(=S)NC(=O)c1ccccc1Cl)c1cccc([N+](=O)[O-])c1	CHRM1 agonist 19.1
CCOc1ccc(CCNS(=O)(=O)c2ccc3c(c2)oc(=O)n3C)cc1OCC	CHO-K1 Ca ag 15
COc1ccc(NC(=O)COC(=O)c2c3c(nc4ccccc24)CCCC3)cc1Cl	M1 antag 22
O=C1NC[C@H](CCCCN2C[C@@H](Cc3ccccc3)N(CC3CCCCC3)C(=O)C2=O)N(CCC2CCCCC2)C1=O	CHO-K1 Ca ag 26.3 (no result: CHRM1 PAM, CHRM1 agonist, M1 antag)
COc1ccc(CCNC(=O)c2sc3ccccc3c2Cl)cc1OC	none
O=C(Cn1cnc2ccccc21)Nc1ccc(C(=O)O)cc1	none
